Results filed as inconclusive are left out. Calls of active or inactive are those of the source. The call rests on the fitted dose curve; in most records, active means well fitted curve in either direction with a large enough effect (not every such curve was filed as active); inconclusive means small, poorly fitted or top-dose-only effect, or another doubt; inactive means flat fitted curve, though single readings scatter.
target: Mitogen-activated protein kinase 10 (Mus musculus) (UniProt Q61831); test: JNK3 AlphaScreen Assay (AID 530); settings: JNK3 lysate, c-Jun phosphorylation; series mostly up to 11.4 µM;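 further: kinase came from lysate of stimulated human HepG2 cells; signal reports phosphorylation of biotinylated GST-cJun 1-79 at Ser73 with 10 µM ATP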
Summary of the method: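 Compound titrations were preincubated 15 minutes at room temperature with substrate, antibody and pre-activated JNK3-containing HepG2 lysate. Reactions were started with 10 uM ATP and stopped with EDTA-containing bead buffer for AlphaScreen detection.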

Potency, inactive:
Cc1ccc(Nc2nnc(-c3ccc4c(c3)OCO4)o2)c(C)c1
CN[C@@H](c1ccncc1)[C@@H](NC)c1ccncc1
Cc1cnc(CNc2nc(-c3cccnc3)nc3ccccc23)cn1
C(=N/Nc1nnc2c(n1)[nH]c1ccccc12)/c1cccnc1
CC(C)[C@@H]1OC(=O)C=CC=CC=CC=CC=CC[C@@H](O)[C@H](C)[C@@H](O)C[C@H](O)C[C@H](O)C[C@H](O)C[C@H](O)C[C@H](O)C[C@H](O)C=C[C@@H]1C
COc1ccc2c(c1)Cc1cc(N=[N+]([O-])c3ccc4c(c3)Cc3cc(OC)ccc3-4)ccc1-2
Nc1nc(SC/C=C\c2ccccc2)c2[nH]cnc2n1
O=C(CC(=O)c1ccncc1)c1ccccc1
O=c1oc2cc(N=Cc3ccc4c(c3)OCO4)ccc2c2ccccc12
CSC1(SC2=NCCN2)SC2(NCCN2)S1
O[C@@H](C1=C/C(=C\c2ccncc2)c2ccccc21)c1ccncc1
Nc1nc(SCCc2ccccc2)c2[nH]cnc2n1
Nc1nc(SCc2ccccc2[N+](=O)[O-])c2[nH]cnc2n1
O=S(=O)(c1cnccc1N1CCN(CCO)CC1)N1CCCC1
COc1ccc(Oc2ncc3nc(C)c(=O)n(-c4ccc(OC)cc4)c3n2)cc1
Cn1ncc2c(NCCc3ccccc3)nc(Cl)nc21
C/C(=N/Nc1ccc2ccccc2n1)c1ccccc1O
Nc1[nH]c(=S)[nH]c(=O)c1N=Nc1c(Br)cc(S(N)(=O)=O)cc1Br
COc1ccc(C[C@@H]2C(=O)N[C@H](C)C(=O)N(C)[C@@H]3Cc4ccc(cc4)Oc4cc(ccc4O)C[C@H](C(=O)N[C@@H](C)C(=O)N[C@H](C)C(=O)N2C)N(C)C3=O)cc1
O=C(O)c1ccc(SSc2ccc(C(=O)O)cn2)nc1
Cc1ccc(S(=O)(=O)Nc2cc(=O)[nH]c3c2CCC3)cc1
BrC(c1cccc2ccccc12)c1cccc2ccccc12
c1ccc(C[C@@H](Nc2cccnc2)c2ccccc2)cc1
N=C(N)S[C@H]1c2ccccc2-c2cc([N+](=O)[O-])ccc21
CC(C)(C)C(=O)[C@H]([C@@H](c1ccccc1)N1CCOCC1)N1CCOCC1
O=C(O)CCc1nc(-c2ccccc2-n2cccc2)no1
O=C(O)/C(=C\c1ccccc1)Cc1ccccc1
O=S(=O)(O)c1cc(O)c2c(N=Cc3ccccc3O)cc(S(=O)(=O)O)cc2c1
Cn1c(=S)c2[nH]c(SCc3cccnc3)nc2n(C)c1=O
CC(C)N1CCN(c2ccncc2S(=O)(=O)N2CCCCC2)CC1
Cc1cc2c(cc1C)NC1=C(N2)O[C@H](c2c[nH]c3ccc(COc4ccccc4)cc23)C1=O
COc1cc(Cl)c(CC(=O)c2c[nH]c3ccccc23)cc1OC
Cc1ccc2c(c1)N[C@H](c1ccc(C(=O)O)cc1)c1cccn1-2
COc1ccc2c(Cl)cc(NC(=S)Nc3ccccc3)nc2c1
c1ccc2c(c1)-c1nc3ccccc3cc1[C@H]2N1CCOCC1
Nc1cccc(OCc2nc(N)nc(N)c2-c2ccc(Cl)cc2)c1
CC1=C/C(=C(/c2ccc(O)c(C)c2)c2ccccc2C(=O)O)C=CC1=O
N#C/C(=C\Nc1ccccn1)C(=O)c1ccco1
Cn1c(=O)c2[nH]c(CCCCc3nc4c([nH]3)c(=O)n(C)c(=S)n4C)nc2n(C)c1=S

From PubChem BioAssay (NCATS)
